A number with no mark means an inactive call. The rule behind the calls is not given here.
Target: Pantothenate synthetase (Mycobacterium tuberculosis (strain ATCC 25618 / H37Rv)) (UniProt P9WIL5)
Experiment: Coupled enzyme confirmation of inhibitors against recombinant Mtb PanC (AID 375);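 note: 0% = full reaction with vehicle and 100% = no enzyme background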
Details: coupled enzyme assay; at 10 µM, hits give high values

Sequence of Pantothenate synthetase (Mycobacterium tuberculosis (strain ATCC 25618 / H37Rv)) (P9WIL5 whole entry, looked up): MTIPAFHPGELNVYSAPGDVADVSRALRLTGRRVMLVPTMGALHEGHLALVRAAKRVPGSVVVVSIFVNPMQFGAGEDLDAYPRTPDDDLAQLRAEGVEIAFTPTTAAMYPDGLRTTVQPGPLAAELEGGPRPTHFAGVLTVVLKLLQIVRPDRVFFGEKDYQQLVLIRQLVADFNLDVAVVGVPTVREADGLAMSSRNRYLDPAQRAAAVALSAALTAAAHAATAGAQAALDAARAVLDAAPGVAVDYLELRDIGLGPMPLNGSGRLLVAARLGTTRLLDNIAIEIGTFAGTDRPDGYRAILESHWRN

Compound | inhibition [%]
CCOC(=O)c1cnc(-n2nc(C)cc2C)nc1N1CC(C)OC(C)C1 (configuration not stated) | 0
CCOc1ccc(N(CC(=O)NCc2cccc(OC)c2)S(=O)(=O)c2c(C)noc2C)cc1 | 6
CC1(C)C(=O)Nc2ccccc2N1C(=O)COC(=O)Cn1cnc2ccccc2c1=O | 0
COc1ccc(OC)c(NC(=O)C2C3CC4OC(=O)C2C4C3)c1 (configuration not stated) | 0
COc1ccc(NC(=O)N2CCC(c3nc(-c4cccs4)no3)CC2)cc1 | 0
CC(C)CC(=O)CN1C(=O)C2(OCCO2)c2ccccc21 | 0
COC(=O)c1ccccc1NC(=O)Nc1cccs1 | 7

From PubChem BioAssay
